Our source for the activity change, negative = inhibition values is PubChem BioAssay AID1259421 (Broad Institute, 2018).

Molecules are shown by their SMILES. Where “and” joins values, the source holds several entries; their conditions need not be identical. Identical values can stand only once. Out of some 6,400 compounds screened, about 610 (9.5%) were called active. Rule as the data show it: active = activity change below about -70%; inconclusive = no clear call, values can overlap the other calls; inactive = above that. The full list was thinned out, with actives kept by preference. A structure can be active in one record and inactive in another.

The nature of the assay: T. gondii ME49Luc in HeLa cells, luciferase assay, 72 h, no IFN-y (AID 1259421). The settings on record: stronger effect = lower value, concentration not given here.
`COc1ccc(NC(=O)c2cc(OCCCN(C)C)nn2Cc2ccccc2)cc1`: the activity change, negative = inhibition is 3.25% (inactive) and 7.86% (inactive).

In the case of `CCCCc1nc2cc(/C=C/C(=O)NO)ccc2n1CCN(CC)CC`, the activity change, negative = inhibition was -75.3% (active) and -94% (active).

In the case of `COc1ccc2c(c1)OC1(O)COc3cc(OC)c(OC)cc3C1=C2` (stereo not drawn), the activity change, negative = inhibition was 10.6% (inactive).

In the case of `Nc1ncnc2c1ncn2C1OC(COP(=O)(O)O)C(O)C1O` (stereo not drawn) (tested in a mixture with another compound), the activity change, negative = inhibition is 1.1% (inactive).

On to `CCC(CC)(NC(=O)C(C)C)C(=O)N[C@@H](CCCN=C(N)N)C(=O)NC1(C(=O)NC(c2ccc(F)cc2)c2ccc(F)cc2)CCCC1`, for which the activity change, negative = inhibition is 12.8% (inactive).

Consider `Clc1cccc(Nc2nnc(-c3ccccc3)c3ccccc23)c1`, for which the activity change, negative = inhibition is -1.93% (inactive) and 0.598% (inactive).

`C=CC(=O)Nc1cccc(Nc2nc(Nc3ccc(NC4CN(CCF)C4)cc3OC)ncc2C(F)(F)F)c1`: the activity change, negative = inhibition is -9.1% (inactive).

Consider `OC1(c2ccc(Cl)cc2)CCNCC1`, for which the activity change, negative = inhibition was 13.9% (inactive).

Take `OCC1OC(O)C(F)C(O)C1O` (stereo not drawn): the activity change, negative = inhibition was 8.12% (inactive).

Consider `Nc1ncnc2nc(-c3ccc(N4CCOCC4)nc3)cc(-c3cccc(Br)c3)c12`, for which the activity change, negative = inhibition was -21.2% (inactive) and -9.62% (inactive).

As for `COc1cc2c(cc1OC)C1Cc3ccc(OC)c(OC)c3CN1CC2` (stereo not drawn), the activity change, negative = inhibition was 8.53% (inactive).

As to `CC(C)=CCOc1cc2oc(=O)ccc2cc1O`, the activity change, negative = inhibition was -2.69% (inactive).

Turning to `CC[C@@]1(O)C(=O)OCc2c1cc1n(c2=O)Cc2c-1nc1cc(F)c(C)c3c1c2[C@@H](N)CC3`, the activity change, negative = inhibition was -89.9% (active).

`CC[C@@H](Nc1c(Nc2cccc(C(=O)N(C)C)c2O)c(=O)c1=O)c1ccc(C)o1`: the activity change, negative = inhibition was -16.5% (inactive).

In the case of `CO[C@@H]1[C@H](O)[C@@H](CO)O[C@H]1n1cnc2c(NC3CCCCC3)ncnc21`, the activity change, negative = inhibition is 2.27% (inactive).

In the case of `CCOc1ccccc1N=Nc1c(C)[nH]n(-c2nc(-c3ccccc3)cs2)c1=O`, the activity change, negative = inhibition was -0.237% (inactive).

Regarding `CC1(C)C2CC[C@]3(C)C(C(=O)C=C4[C@H]5C[C@@](C)(C(=O)O)CC[C@]5(C)CC[C@]43C)[C@@]2(C)CC[C@@H]1O` (stereo partly drawn), the activity change, negative = inhibition is 1.01% (inactive).

Take `O=C(NOCC(O)CO)c1cc(Br)c(F)c(F)c1Nc1ccc(I)cc1F` (stereo not drawn): the activity change, negative = inhibition is 8.99% (inactive).

Consider `COC(=O)[C@@]1(C)CCC[C@]2(C)c3ccc(O)c(C(C)C)c3CCC12` (stereo partly drawn), for which the activity change, negative = inhibition was -72.7% (active).

Consider `C[C@@H]1COC(Nc2ccc3ncnc(Nc4ccc(OCc5nccs5)c(Cl)c4)c3c2)=N1`, for which the activity change, negative = inhibition was -65.9% (inactive).

In the case of `Cn1cc(-c2[nH]c3cc(NC(=O)[C@H](N)C4CCCCC4)cc4c3c2C=NNC4=O)cn1`, the activity change, negative = inhibition is -91.8% (active) and -59.2% (inactive).

With `COc1ccc2c(c1OC)C(=O)OC2[C@H]1c2c(cc3c(c2OC)OCO3)CCN1C` (stereo partly drawn), the activity change, negative = inhibition is 10.4% (inactive).

For the molecule `O=C(/C=C/c1ccc2ccccc2n1)c1ccncc1`, the activity change, negative = inhibition was 3.25% (inactive).

Regarding `C#C[C@]1(O)CCC2C3CCC4=CC(=O)CC[C@@H]4C3CC[C@@]21CC` (stereo partly drawn), the activity change, negative = inhibition is -16.7% (inactive).

As to `COc1cccc(OC)c1-c1ccc(C[C@H](NC(=O)c2c(Cl)cccc2Cl)C(=O)O)cc1`, the activity change, negative = inhibition is 4.91% (inactive).

In the case of `C[C@]12CC[C@@H]3c4ccc(O)cc4CC[C@H]3[C@@H]1CCC2=O`, the activity change, negative = inhibition was -66.6% (inactive) and -57.7% (inactive).

Take `CC(=O)O[C@@]12CO[C@@H]1C[C@H](O)[C@@]1(C)C(=O)[C@H](O)C3=C(C)[C@@H](OC(=O)[C@H](O)[C@@H](NC(=O)OC(C)(C)C)c4ccccc4)C[C@@](O)([C@@H](OC(=O)c4ccccc4)C12)C3(C)C` (stereo partly drawn): the activity change, negative = inhibition is -80.2% (active).

On to `COC(=O)C1=C(C)NC(C)=C(C(=O)O[C@@H]2CCCN(Cc3ccccc3)C2)[C@@H]1c1cccc([N+](=O)[O-])c1`, for which the activity change, negative = inhibition is 23.7% (inactive).

Consider `C=CC(=O)Nc1cccc(Sc2nc(Nc3ccc(N4CCN(C)CC4)cc3)ncc2Cl)c1`, for which the activity change, negative = inhibition is -58.5% (inactive).

In the case of `COc1cc(N2CCC(N3CCN(C)CC3)CC2)ccc1Nc1ncc(Cl)c(Nc2ccccc2S(=O)(=O)C(C)C)n1`, the activity change, negative = inhibition is -84.8% (active).

On to `CCCCOC(=O)c1cc2c(cn1)[nH]c1ccccc12`, for which the activity change, negative = inhibition was 42.7% (inactive) and 253% (inactive).

`CC(C)C[C@H](NC(=O)[C@@H](COC(C)(C)C)NC(=O)[C@H](Cc1ccc(O)cc1)NC(=O)[C@H](CO)NC(=O)[C@H](Cc1c[nH]c2ccccc12)NC(=O)[C@H](Cc1cnc[nH]1)NC(=O)[C@@H]1CCC(=O)N1)C(=O)N[C@@H](CCCN=C(N)N)C(=O)N1CCC[C@H]1C(=O)NNC(N)=O`: the activity change, negative = inhibition was 8.64% (inactive).

As to `CC[C@H](CO)Nc1nc(Nc2cccc(-c3ccccn3)c2)c2ncn(C(C)C)c2n1`, the activity change, negative = inhibition was -72.2% (active).

In the case of `CC(=O)O[C@H]1C[C@@]2(C)[C@@H](C[C@@H](O)[C@H]3[C@@]4(C)CC[C@@H](O)[C@@H](C)C4CC[C@@]32C)/C1=C(/CCC=C(C)C)C(=O)O` (stereo partly drawn), the activity change, negative = inhibition was -17.8% (inactive).

In the case of `CC1(O)C(O)C(CO)OC1n1ccc(N)nc1=O` (stereo not drawn), the activity change, negative = inhibition is 27.1% (inactive).

Take `CC(SC(=O)c1cccs1)C(=O)NCC(=O)O` (stereo not drawn): the activity change, negative = inhibition is 13% (inactive).

As for `COc1ccc(NS(=O)(=O)c2ccc(I)cc2)cc1N1CCN(C)CC1`, the activity change, negative = inhibition is 0.621% (inactive) and -5.09% (inactive).

Consider `O=C(Nc1ccncc1)Nc1ccc(-c2nc(N3CCOCC3)nc(N3C4CCC3COC4)n2)cc1`, for which the activity change, negative = inhibition was -80% (active).

As for `C[C@H]1OC(O)[C@H](O)[C@H](O)[C@H]1O` (stereo partly drawn), the activity change, negative = inhibition is -0.633% (inactive).

For the molecule `CC(=O)N(O)[C@@H]1c2cc(C#N)ccc2OC(C)(C)[C@H]1O`, the activity change, negative = inhibition was -86% (active) and 7.72% (inactive).

Consider `Cc1nnc(C(C)C)n1C1CC2CCC(C1)N2CC[C@H](NC(=O)C1CCC(F)(F)CC1)c1ccccc1` (stereo partly drawn), for which the activity change, negative = inhibition is 10.7% (inactive) and 30.6% (inactive).

Turning to `Clc1ccccc1C(c1ccccc1)(c1ccccc1)n1ccnc1`, the activity change, negative = inhibition is -38.2% (inactive) and -91% (active).

For `Cc1cnc(NC(=O)C2C(=O)c3ccccc3S(=O)(=O)N2C)s1` (stereo not drawn), the activity change, negative = inhibition was 17.6% (inactive) and 14.2% (inactive).

With `COc1cc(C(=O)NC2CCCNC2)cc(OC)c1OC` (stereo not drawn), the activity change, negative = inhibition is 25.6% (inactive).

With `CCCCCCCCNC[C@@H](O)[C@H](O)[C@@H](O)[C@@H](O)CO`, the activity change, negative = inhibition is 17.8% (inactive).

With `N#Cc1ccc(NCCNCC(=O)N2CCC[C@H]2C#N)nc1`, the activity change, negative = inhibition is -0.604% (inactive).

For the molecule `CCC[N+]12C3C[C@H](C4C(O)[C@]5(C[C@@H]41)c1ccccc1N(C)[C@@H]35)[C@H](CC)[C@H]2O` (stereo partly drawn), the activity change, negative = inhibition is 10.9% (inactive).

Regarding `CCOc1cc(C(=O)Nc2ccc(Cl)c(-c3nc4ccccc4[nH]3)c2)cc(OCC)c1OCC`, the activity change, negative = inhibition was -69.9% (inactive).

As for `COc1ccc(C(=O)NCc2cccnc2)cc1C(=O)NCc1cccnc1`, the activity change, negative = inhibition was 7.12% (inactive).

With `CC12CCC(C(=O)N(CCCCN3CCN(c4ccccn4)CC3)C1=O)C2(C)C` (stereo not drawn), the activity change, negative = inhibition is -4.45% (inactive).

Turning to `COC(=O)C[C@H]1C(C)(C)C(=O)[C@@H]2CC3C4=CC(=O)O[C@@H](c5ccoc5)[C@]4(C)CCC3[C@@]1(C)C2=O` (stereo partly drawn), the activity change, negative = inhibition was 6.27% (inactive).

For `CC(=O)NC1C(O)OC(COS(=O)(=O)O)C(OC2OC(C(=O)O)C(OC3OC(CO)C(OC4OC(C(=O)O)C(O)C(O)C4OS(=O)(=O)O)C(OS(=O)(=O)O)C3NS(=O)(=O)O)C(O)C2OS(=O)(=O)O)C1O` (stereo not drawn), the activity change, negative = inhibition was 9.64% (inactive).

For `Cc1cc(O)cc(=O)o1`, the activity change, negative = inhibition was 2.59% (inactive).

`COc1ccc(C(=O)c2ccc(C)cc2)c(O)c1`: the activity change, negative = inhibition is 154% (inactive) and 98.7% (inactive).

Take `CC(C)Oc1ccc2c(=O)cc(-c3ccccc3)oc2c1`: the activity change, negative = inhibition was 458% (inactive).

With `CCCCN(CCCC)CCC(O)c1cc2c(Cl)cc(Cl)cc2c2cc(C(F)(F)F)ccc12` (stereo not drawn), the activity change, negative = inhibition was -83% (active).

Regarding `Oc1ccc(Nc2nc(-c3ccc(Cl)cc3)cs2)cc1`, the activity change, negative = inhibition is 28.7% (inactive).

As for `CCC(CC)(CC(=O)Nc1cccc(/C=C/c2nc(C3CCC3)cs2)c1)C(=O)O`, the activity change, negative = inhibition was 41.5% (inactive).

Turning to `CC(C)c1ccc(C(=O)NCCOc2ccc(C(=O)O)cc2)cc1`, the activity change, negative = inhibition was 52.4% (inactive).

On to `CC(=O)OC[C@H]1O[C@@](COC(C)=O)(O[C@H]2O[C@H](COC(C)=O)[C@@H](OC(C)=O)[C@H](OC(C)=O)[C@H]2OC(C)=O)[C@@H](OC(C)=O)[C@@H]1OC(C)=O`, for which the activity change, negative = inhibition was 4.98% (inactive).

In the case of `CN(CCOP(=O)(O)O)C(=N)N`, the activity change, negative = inhibition was 22.7% (inactive) and 1.51% (inactive).

For the molecule `NCCCCCc1cnc[nH]1`, the activity change, negative = inhibition is 11% (inactive).

Turning to `O=C(O)CC(O)(CC(=O)O)C(=O)O`, the activity change, negative = inhibition is -79.3% (active).

As to `Nc1ncnc2c1ncn2[C@@H]1O[C@H](COP(=O)(O)OP(=O)(O)OP(=O)(O)OP(=O)(O)OC[C@H]2O[C@@H](n3cnc4c(N)ncnc43)C(O)C2O)C(O)C1O` (stereo partly drawn), the activity change, negative = inhibition was -3.47% (inactive).

For the molecule `O=c1[nH]c2ccccc2c(=O)n1CCCN1CCN(c2ccccc2)CC1`, the activity change, negative = inhibition was 11.8% (inactive).

`OCc1cc2ncnc(Nc3ccc(O)c(Br)c3)c2cc1CO`: the activity change, negative = inhibition is -79.3% (active).

`Oc1ccc([C@H]2Oc3cc(O)cc(O)c3C[C@H]2O)cc1`: the activity change, negative = inhibition is 0.946% (inactive).

For the molecule `OC[C@H]1O[C@H](O[C@H]2O[C@H](CO)[C@@H](O)[C@H](O)[C@H]2O)[C@H](O)[C@@H](O)[C@@H]1O`, the activity change, negative = inhibition is 7.53% (inactive).

For `CC1CCCC(C)N1NC(=O)c1ccc(Cl)c(S(N)(=O)=O)c1` (stereo not drawn), the activity change, negative = inhibition is 15.9% (inactive).

`COc1ccc(/C=C\c2cc(OC)c(OC)c(OC)c2)cc1OP(=O)(O)O`: the activity change, negative = inhibition is -67.2% (inactive).

For `O=c1[nH]c(-c2ccc(C(F)(F)F)cc2)nc2c1CSCC2`, the activity change, negative = inhibition is 29.4% (inactive).

Regarding `CC(=O)OCC(=O)[C@H]1CCC2C3CCC4=CC(=O)CC[C@]4(C)C3CC[C@@]21C` (stereo partly drawn), the activity change, negative = inhibition was 0.487% (inactive).

As to `CC(=O)[C@@]1(O)CCC2C3C[C@H](C)C4=CC(=O)C=CC4(C)[C@@]3(F)[C@@H](O)C[C@@]21C` (stereo partly drawn), the activity change, negative = inhibition was 10% (inactive) and 7.34% (inactive).
